Among all 150,000 compounds or so, about 6,500 (4.3%) were called active. About 12% were inconclusive and are not listed. Shown is part of a subset that was picked to be rich in actives. Values without a mark were called inactive. Calls follow the shape of the dose curve; as a rule, active = well fitted inhibition curve with a large enough effect (not every such curve was filed as active); inconclusive = small, poorly fitted or top-dose-only effect, or another doubt; inactive = no such curve, though single readings can be large or run the other way.
Each molecule was assayed against 15-hydroxyprostaglandin dehydrogenase [NAD(+)] (Homo sapiens) (UniProt P15428) (assay: qHTS Assay for Inhibitors of HPGD (15-Hydroxyprostaglandin Dehydrogenase)). Conditions: purified HPGD, NADH fluorescence kinetic, PGE2 substrate; activity change, negative = inhibition: active compounds read low.
Outline: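 20 nM HPGD preincubated 15 min at room temperature with compound in 50 mM Tris-HCl pH 8, 0.01% Tween 20. Started with 1 mM NAD+ and 30 uM prostaglandin E2; NADH fluorescence (360/450 nm) read 5 times over 30-s intervals, last minus first.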
% is scaled to controls: 0 for no effect and ±100 for the full control effect; potency is read from the fitted curve at half-maximal effect.

Sequence of 15-hydroxyprostaglandin dehydrogenase [NAD(+)] (Homo sapiens) (P15428 whole entry, looked up): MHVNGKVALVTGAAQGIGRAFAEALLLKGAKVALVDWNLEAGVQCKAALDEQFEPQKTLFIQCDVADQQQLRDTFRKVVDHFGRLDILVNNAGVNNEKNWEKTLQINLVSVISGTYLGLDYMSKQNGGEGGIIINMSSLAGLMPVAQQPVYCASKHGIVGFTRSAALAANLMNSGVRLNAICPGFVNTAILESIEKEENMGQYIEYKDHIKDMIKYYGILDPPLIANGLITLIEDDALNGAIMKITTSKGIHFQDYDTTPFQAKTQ

SMILES | activity change, negative = inhibition [%] | Potency
COc1cccc(CNCCc2c[nH]c3ccccc23)c1OCc1ccccc1F | -4.46 | 
COc1ccc(C2CC(=O)n3c(nc4ccccc43)S2)cc1OC (centres undefined) | -12.6 | 
COc1ccc2c(c1)O[C@@H](c1ccc3c(c1)OCO3)[C@H](OC(=O)NCCc1ccc(OC)c(OC)c1)C2=O | -3.81 | 
O=C(Nc1ccccc1)c1cccnc1Nc1ccccc1 | -10.1 | 
COc1ccc(CNC(=O)CCn2cccc2)cc1 | -21.6 | 
CC1(OC(=O)c2ccc(Cl)nc2)C(=O)Cc2cc(-c3ccsc3)ncc2C1=O (centres undefined) | 2.16 | 
C=CC1=C2C=C(C3CC3)N(CC(C)C)C=C2C(=O)C(C)(OC(=O)c2ccco2)C1=O (centres undefined) | -3.22 | 
CCn1cc(/C=C2/SC(=S)NC2=O)c(C)n1 |  | 17.8 µM (active)
CNC(=S)NNC(=O)c1sccc1OCc1ccccc1 | 1.03 | 
O=c1onc(-c2cccs2)n1Cc1ccccc1 | -5.59 | 
Cc1ccccc1NC(=S)N(CCCN1CCOCC1)Cc1cccs1 | 8.96 | 
COc1cc(NC(=O)Nc2ccc(C)cc2)cc([N+](=O)[O-])c1 | -10.2 | 
N#CC1=C(SCc2ccccc2)NC(=O)C(C#N)C12CCCC2 (centres undefined) |  | 17.8 µM (active)
NC1=C([N+](=O)[O-])C(c2ccccc2)C2=C(CCCC2=O)O1 (centres undefined) |  | 20 µM (active)
Cc1ccc(NC(=S)NC2CCCC2)cc1 | -9.46 | 
COc1ccccc1NC(=O)CSc1nc2sc(C)c(C)c2c(=O)n1Cc1ccco1 | -18.7 | 
COc1cccc(/C=N/Nc2ncc(C(F)(F)F)cc2Cl)c1O | -13.5 | 
c1ccc2c(c1)CSc1sccc1C2=C1CCNCC1 | -1.18 | 
Cc1ccc2c(c1)C1CN(C)CCC1N2C(=O)c1ccccc1NS(=O)(=O)c1ccc(F)cc1C (centres undefined) | -6.43 | 
COc1cccc2c(O)cc(=O)n(C)c12 | -2.82 | 
Cc1ccc(S(=O)(=O)N2CCOCC2)cc1C(=O)NC(=S)N(Cc1ccccc1)C(C)C | -17.6 | 
CC(C)(C)C1CCC(=NNC(=O)c2cc(-c3ccccc3)n[nH]2)CC1 (centres undefined) | -7.88 | 
COc1cccc(NC(=O)c2nn(C34CC5CC(CC(C5)C3)C4)cc2[N+](=O)[O-])c1 | -4.79 | 
Cc1ccc(S(=O)(=O)N(C)CC(=O)N2CCc3ccccc32)cc1 | -3.12 | 
CCN(CC)CCNCc1ccc(OCc2ccc(Cl)nc2)c(OC)c1 | -2.75 | 

SMILES | activity change, negative = inhibition [%] | Potency
Cc1ccccc1N/N=C/c1ccc(N2CCOCC2)cc1 |  | 28.2 µM (active)
C=CCn1c(SCC(=O)Nc2nc3ccccc3s2)nnc1-c1ccccc1O | -10.2 | 
CC(=O)Oc1ccc(C(=O)Nc2nccs2)cc1 | -13.6 | 
CC1CCCN(c2ccc(C(=O)NCCc3ccccc3)cn2)C1 (centres undefined) |  | 17.8 µM (active)
COc1ccc(-c2nc3c(c4c2C[C@H](c2ccccc2)OC4)CN(C(=O)c2cccnc2)CC3)c(C)c1 | -9.44 | 
S=C1Nc2cc(Cl)ccc2Sc2ccccc21 | -14 | 
CC(C)(C)C1CCC(=NNC(=O)c2ccc(Br)o2)CC1 (centres undefined) | -11.4 | 
COc1ccc(N2CCN(Cc3cc(=O)oc4ccc5ccccc5c34)CC2)cc1 | -9.86 | 
C/C(CCC(=O)OC[C@H]1O[C@H](C#Cc2ccccc2)C=C[C@@H]1Oc1ccc(C)cc1)=N\OC[C@@H](O)[C@H]1O[C@@H]2OC(C)(C)O[C@@H]2[C@H]1O | -19.5 | 
COc1ccc2c(c1)c(=O)c(C(=O)c1ccc(Cl)cc1)cn2CC(=O)Nc1ccc(F)cc1 | -6.67 | 
O=C(Nc1nc(-c2ccc3c(c2)OCO3)cs1)c1ccncc1 | -1.69 | 
CCOc1cc(C(=S)N2CCOCC2)ccc1O |  | 12.6 µM (active)
CCN(CC)C(=O)c1sc(NC(=O)c2ccco2)c(C#N)c1C | -18.8 | 
CCCN(CCC)C(=S)Nc1cc(C(=O)OC)ccc1C(=O)OC | -9.23 | 
CCn1ncc(Br)c1C(=O)Nc1cc(C)ccc1F | 0.199 | 
CCC(C)(C)C1CCC(=NNC(=O)c2ccc(Br)o2)CC1 (centres undefined) | -9.21 | 
COc1ccc(/C=C/C(=O)NC(=S)NN2CCCCC2c2cccnc2)cc1 (centres undefined) | -29.9 | 
O=C(c1ccc2c(c1)OCO2)N1CCNc2ccccc2C1 |  | 25.1 µM (active)
S=c1[nH]nc(CSCc2ccc(Cl)cc2Cl)n1-c1ccccc1 |  | 3.16 µM (active)
Cc1ccc(F)cc1NC(=O)c1ccc2c(c1)OCO2 |  | 20 µM (active)
COCCNc1nc(N)c([N+](=O)[O-])c(NCCO)n1 | -10.5 | 
CC(=O)N1CCN(C(=O)c2cccc(S(=O)(=O)Nc3ccc(C)cc3)c2)CC1 | 4.03 | 
Oc1ccccc1/C=N/n1c(-c2cccs2)n[nH]c1=S |  | 2.51 µM (active)
CCOC(=O)c1c(NC(=O)CSc2nnc(CN3CCOCC3)n2C)sc2c1CCCC2 | -2.63 | 
